Experimental data: PubChem BioAssay AID1224921 (Broad Institute, 2016)
Out of some 1,400 compounds screened, about 350 (25%) were called active. Inconclusive results (about 2%) are left out. How the calls were made is not given here. These entries were drawn from the full list. Results with a measured potency or affinity are listed apart.

Test: C. difficile growth inhibition, confirmation, 4-point retest (AID 1224921);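 further: plate controls were DMSO wells for no effect and levofloxacin 16 µg/mL wells for full effect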
Details: Clostridioides difficile clinical isolate growth, OD600, 24 h, active compounds read low; at 30 µM unless noted

Max activity, inactive:
C[C@H]1CN([C@@H](C)CO)C(=O)c2cccc(NS(=O)(=O)c3ccccc3)c2O[C@H]1CN(C)Cc1ccc(Cl)c(Cl)c1 33.4%, C[C@@H]1CN([C@@H](C)CO)C(=O)c2cc(NC(=O)Nc3ccc(C(F)(F)F)cc3)ccc2O[C@@H]1CN(C)Cc1ccc(Oc2ccccc2)cc1 30.2%, C[C@@H]1CN([C@@H](C)CO)C(=O)c2cccc(NS(C)(=O)=O)c2O[C@H]1CN(C)Cc1ccccc1 16.6%, C[C@H](CO)N1C[C@H](C)[C@H](CN(C)Cc2ccccc2)Oc2c(NS(C)(=O)=O)cccc2C1=O 24.8%, C[C@@H]1CN([C@@H](C)CO)C(=O)c2cccc(NS(C)(=O)=O)c2O[C@@H]1CN(C)Cc1ccccc1 -11.2% [at 8 µM], O=C(C[C@H]1C=C[C@H](NC(=O)c2ccncc2)[C@@H](CO)O1)Nc1ccc(-c2ccccc2)cc1 -5.7% [at 0.5 µM], COc1ccc(COC[C@@]23Oc4ccccc4[C@@H](NC(=S)N2C)[C@H]3CO[Si](C)(C)C(C)(C)C)cc1 23.7%, O=C(C[C@H]1C[C@H]2c3cc(NC(=O)Nc4ccccc4)ccc3O[C@H]2[C@@H](CO)O1)NC1CCCC1 -20.3% [at 1.95 µM], C[C@H]1CN([C@@H](C)CO)S(=O)(=O)c2ccc(C3=CCCCC3)cc2O[C@@H]1CN(C)Cc1cccnc1 31.2%, COc1cccc(NC(=O)N(C)C[C@H]2Oc3cc(C#CC4(O)CCCC4)ccc3S(=O)(=O)N([C@@H](C)CO)C[C@H]2C)c1 -5.35% [at 0.5 µM], CO[C@H]1CN(C)C(=O)c2ccc(NC(=O)c3ccccc3F)cc2OC[C@@H](C)N(CC2CC2)C[C@@H]1C -8.61% [at 0.5 µM], COc1ccc(CN(C)C[C@@H]2OCCCC[C@@H](C)Oc3ccc(NC(=O)Nc4cccc5ccccc45)cc3C(=O)N([C@@H](C)CO)C[C@H]2C)cc1 29.5% [at 8 µM], COc1ccc(CN(C)C[C@@H]2OCCCC[C@@H](C)Oc3ccc(NC(=O)Nc4cccc5ccccc45)cc3C(=O)N([C@H](C)CO)C[C@H]2C)cc1 17.7% [at 1.95 µM], COc1ccc(CN(C)C[C@@H]2OCCCC[C@H](C)Oc3ccc(NC(=O)Nc4cccc5ccccc45)cc3C(=O)N([C@@H](C)CO)C[C@H]2C)cc1 25.5%, C[C@@H]1CN([C@@H](C)CO)C(=O)c2cc(NC(=O)Nc3cccc4ccccc34)ccc2O[C@@H](C)CCCCO[C@H]1CN(C)Cc1ccccc1 42%, CC(C)(C)[S@@](=O)N1Cc2cc(C(=O)NCc3ccc4c(c3)OCO4)nc(-c3cccc(-c4cccnc4)c3)c2[C@H]1CCO 31.3% [at 35 µM], O=C(C[C@@H]1C=C[C@H](NC(=O)c2cccnc2)[C@H](CO)O1)NCc1ccc(Cl)c(Cl)c1 -13.7% [at 1.95 µM], Cc1ccc(-c2ccc3c(c2)O[C@@H](CN(C)Cc2cccnc2)[C@H](C)CN([C@@H](C)CO)S3(=O)=O)cc1 41.8%, C[C@H](NC(=O)C[C@@H]1CC[C@@H]2[C@H](COC[C@@H](O)CN2C(=O)Nc2cc(Cl)cc(Cl)c2)O1)c1ccccc1 14% [at 1.95 µM], C[C@H](NC(=O)C[C@@H]1CC[C@@H]2[C@H](COC[C@H](O)CN2C(=O)Nc2cc(Cl)cc(Cl)c2)O1)c1ccccc1 24.8% [at 8 µM], C[C@@H]1CN([C@@H](C)CO)S(=O)(=O)c2ccc(C#CCN(C)C)cc2O[C@H]1CN(C)C(=O)c1ccccc1F 7.9%, N#C[C@@H]1[C@@H](c2ccc(/C=C/c3ccccc3)cc2)[C@@H](CO)N1C(=O)C1CCC1 38.2% [at 35 µM], COc1ccc(C(=O)Nc2ccc3c(c2)OC[C@H](C)N(C(C)=O)C[C@@H](C)[C@H](OC)CN(C)C3=O)cc1 -10.5%, C[C@H](CO)N1C[C@H](C)[C@@H](CN(C)S(C)(=O)=O)OCCCC[C@H](C)Oc2ccc(NC(=O)Nc3cccc4ccccc34)cc2C1=O 7.82%, COc1ccc(-c2ccc([C@H]3[C@@H](C#N)N(C(=O)C4CCCC4)[C@@H]3CO)cc2)cc1 25.1% [at 35 µM], CCCC(=O)Nc1ccc2c(c1)C(=O)N(C)C[C@@H](OC)[C@H](C)CN(CC1CCOCC1)[C@@H](C)CO2 -8.25%, C[C@@H]1CN([C@H](C)CO)S(=O)(=O)c2ccc(C#CC3CC3)cc2O[C@H]1CN(C)Cc1ccncc1 29.7% [at 8 µM], O=C(C[C@@H]1CC[C@H](NC(=O)CCN2CCCCC2)[C@@H](CO)O1)Nc1nccs1 -9.66% [at 1.95 µM], C[C@@H]1CCCCO[C@H](CN(C)Cc2ccc(C(F)(F)F)cc2)[C@H](C)CN([C@@H](C)CO)C(=O)c2cc(NS(C)(=O)=O)ccc2O1 30.2%, O=C(C[C@H]1C=C[C@H](NC(=O)c2ccccn2)[C@@H](CO)O1)NCc1cc(F)cc(F)c1 -9.02% [at 8 µM], O=C(C[C@H]1C[C@H]2c3cc(NC(=O)Nc4ccc(C(F)(F)F)cc4)ccc3O[C@H]2[C@@H](CO)O1)NCc1ccc2c(c1)OCO2 -6.78% [at 1.95 µM], CO[C@@H]1CN(C)C(=O)c2cc(NS(=O)(=O)c3cn(C)cn3)ccc2OC[C@@H](C)N(Cc2cccc(C(F)(F)F)c2)C[C@H]1C 28.5%, Cc1noc(C)c1NC(=O)N[C@@H]1CC[C@H](CC(=O)Nc2ccc(-c3ccccc3)cc2)O[C@H]1CO 26.4%, O=C(Nc1ccc(F)cc1)Nc1ccc2c(c1)[C@H]1C[C@@H](CC(=O)N3CCCCC3)O[C@H](CO)[C@H]1O2 -19.5% [at 2.1 µM], CCCN1C[C@@H](C)[C@@H](OC)CN(C)C(=O)c2cc(NC(=O)c3cccc(OC)c3)ccc2OC[C@H]1C -8.56% [at 0.5 µM], CC(C)CC#Cc1ccc2c(c1)O[C@H](CN(C)CC1CC1)[C@H](C)CN([C@H](C)CO)S2(=O)=O 6.75%, COCC(=O)Nc1ccc2c(c1)OC[C@H](C)N(Cc1cncnc1)C[C@@H](C)[C@H](OC)CN(C)C2=O -11.5%, COc1ccc(CNC(=O)N(C)C[C@H]2OCc3ccccc3-c3c(n(C)c4ccccc34)C(=O)N([C@@H](C)CO)C[C@@H]2C)cc1 30.4%, C[C@H](CO)N1C[C@H](C)[C@H](CN(C)C(=O)Nc2ccc(C(F)(F)F)cc2)Oc2ncc(C3=CCCC3)cc2C1=O 32.4%, C[C@H](CO)N1C[C@H](C)[C@H](CN(C)C(=O)Nc2ccccc2)Oc2ccc(NC(=O)Cc3ccccc3)cc2C1=O -7.38%, C[C@H]1CN([C@@H](C)CO)C(=O)CCCn2nncc2CO[C@H]1CN(C)S(=O)(=O)c1ccc(Oc2ccccc2)cc1 10.4%, C[C@@H]1CN([C@@H](C)CO)C(=O)c2cc(NC(=O)Cc3ccccc3)ccc2O[C@@H]1CN(C)C(=O)Nc1ccccc1 -11.4% [at 0.5 µM], C[C@H]1CN([C@@H](C)CO)C(=O)c2cc(NC(=O)Cc3ccccc3)ccc2O[C@H]1CN(C)C(=O)Nc1ccccc1 -15.5%, C[C@@H]1CN([C@H](C)CO)C(=O)c2cc(NC(=O)Cc3ccccc3)ccc2O[C@@H]1CN(C)C(=O)Nc1ccccc1 -4.25%, CNC[C@@H]1Oc2cc(-c3cccnc3)ccc2S(=O)(=O)N([C@@H](C)CO)C[C@H]1C -5.58% [at 1.95 µM], COc1ccc(-c2cnc3c(c2)C(=O)N([C@H](C)CO)C[C@H](C)[C@H](CN(C)C(=O)Nc2ccc(F)cc2)O3)cc1 13.9%, Cc1ccc(-c2ccc3c(c2)O[C@H](CN(C)Cc2ccncc2)[C@H](C)CN([C@@H](C)CO)S3(=O)=O)cc1 37.3%, CCS(=O)(=O)Nc1ccc2c(c1)C(=O)N(C)C[C@@H](OC)[C@@H](C)CN(CC1CCCC1)[C@H](C)CO2 10.5%, C[C@H](CO)N1C[C@H](C)[C@@H](CN(C)Cc2ccncc2)Oc2cc(C3=CCCCC3)ccc2S1(=O)=O 25.5% [at 28.5 µM], O=C(C[C@@H]1C[C@@H]2c3cc(NC(=O)CC4CC4)ccc3O[C@@H]2[C@@H](CO)O1)NCc1cc(F)ccc1F 18.5%, CO[C@@H]1CN(C)C(=O)c2cc(NC(=O)C3CCC3)ccc2OC[C@@H](C)N(Cc2ccncc2)C[C@@H]1C -8.85% [at 8 µM], C[C@H]1CN([C@@H](C)CO)S(=O)(=O)c2ccc(-c3ccccc3F)cc2O[C@@H]1CN(C)Cc1cccnc1 16.6%, CO[C@@H]1CN(C)C(=O)c2ccc(NC(=O)c3ccc(Oc4ccccc4)cc3)cc2OC[C@@H](C)N(C(C)=O)C[C@H]1C -13.9% [at 2.1 µM], O=C(C[C@@H]1C=C[C@@H](NC(=O)c2cccc(F)c2)[C@H](CO)O1)Nc1nccs1 13.9%, COc1ccc(S(=O)(=O)Nc2ccc3c(c2)C(=O)N([C@@H](C)CO)C[C@@H](C)[C@@H](CN(C)C(=O)CCC(F)(F)F)OCCCC[C@H](C)O3)cc1 -14.1% [at 8 µM], CO[C@H]1CN(C)C(=O)c2cc(NS(=O)(=O)c3cccc(F)c3)ccc2OC[C@@H](C)N(Cc2cc(F)ccc2F)C[C@H]1C -7.98% [at 1.95 µM]
